DT40 TDP1 CPT – growth inhibition of DT40 Tdp1-/-;hTDP1 cells with camptothecin (screen for TDP1 inhibitors). chicken DT40 Tdp1-/-;hTDP1 cells + 20 nM CPT, ATP luminescence, 48 h. Potency, µM (doses to about 46.2 µM), for the others: top-dose activity change, negative = growth inhibition, actives largely listed as inhibitors. actives 12% (n = 420,000). AID 686979; also: nearly all actives have a fitted effect of over 55% in size
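Chicken DT40 Tdp1-/- cells stably complemented with human TDP1 were seeded at 400 cells/well in medium containing 20 nM camptothecin, exposed to pin-transferred compounds, and grown at 37 °C for at least 48 hr. Viability was read as ATP luminescence.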
ALOX12 inh – blocks human arachidonate 12S-lipoxygenase; purified 12hLO, xylenol orange hydroperoxide absorbance; Potency, µM (top dose mostly 108 µM), without a hit: at the highest dose activity change, negative = inhibition, hits mostly inhibitors; actives 1.1% (n = 580,000); P18054; AID 1671190
Target sequence (P18054 whole entry, looked up): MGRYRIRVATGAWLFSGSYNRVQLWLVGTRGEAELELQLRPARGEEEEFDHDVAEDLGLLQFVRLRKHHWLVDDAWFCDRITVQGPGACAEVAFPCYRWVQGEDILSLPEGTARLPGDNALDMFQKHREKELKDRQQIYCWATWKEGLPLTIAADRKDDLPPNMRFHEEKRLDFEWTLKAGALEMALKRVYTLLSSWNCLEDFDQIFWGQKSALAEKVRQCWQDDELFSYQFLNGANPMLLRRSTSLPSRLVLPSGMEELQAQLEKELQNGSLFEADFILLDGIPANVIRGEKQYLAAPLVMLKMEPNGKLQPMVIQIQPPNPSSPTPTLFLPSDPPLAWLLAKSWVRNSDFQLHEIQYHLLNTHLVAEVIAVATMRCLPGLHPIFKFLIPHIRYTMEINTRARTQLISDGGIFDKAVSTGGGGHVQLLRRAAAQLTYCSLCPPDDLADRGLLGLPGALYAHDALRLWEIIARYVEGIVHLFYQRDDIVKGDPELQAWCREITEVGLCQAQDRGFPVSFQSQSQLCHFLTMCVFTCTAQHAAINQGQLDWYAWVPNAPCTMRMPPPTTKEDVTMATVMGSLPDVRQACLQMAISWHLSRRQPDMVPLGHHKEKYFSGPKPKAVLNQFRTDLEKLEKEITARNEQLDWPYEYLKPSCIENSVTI
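Hydroperoxide product was detected by ferrous iron/xylenol orange as the 573 to 405 nm absorbance ratio. Arachidonic acid at 40 uM (final) was turned over for 30 min at room temperature by 150 nM human 12hLO, pH 7.0 Hepes buffer, after 15 min compound preincubation.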
RORgamma inh – ROR gamma (mouse) transcription inhibition. P51450. AID 2551. Potency, µM (titrated, usually from 53.6 µM), for inactives: top-dose activity change, negative = inhibition, hits mostly inhibitors. Drosophila S2 Gal4-RORgamma UAS-luciferase reporter, 20 h. actives 5.4% (n = 310,000); also: nearly all actives have a fitted effect of over 60% in size
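In this cell-based reporter format, copper sulfate (700 uM final) drives Gal4–ROR gamma fusion expression from a metallothionein promoter in Drosophila Schneider cells; compounds preincubated 1 hr, reporter read after 20 hr at ambient temperature.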
DT40 TDP1 no CPT – qHTS for Inhibitors of human tyrosyl-DNA phosphodiesterase 1 (TDP1): qHTS in cells in absence of CPT | AID 686978, 2013 | DT40 Tdp1-/- hTDP1 cells, no CPT, ATP luminescence, 48 h | Potency, µM (series often up to 46.2 µM), for inactives: at the highest dose activity change, negative = growth inhibition, hits mostly inhibitors | actives 15% (n = 420,000); also: nearly all actives have a fitted effect of over 55% in size
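A cellular qHTS used chicken DT40 cells lacking endogenous Tdp1 but carrying stably transfected human TDP1. Compounds were applied without camptothecin, and cell growth kinetics were judged by ATP-dependent luminescence after ≥48 hr.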
Gal4-VP16 FLuc – inhibits Gal4-VP16 luciferase reporter, ROR gamma counter-screen. Drosophila S2 Gal4-VP16 UAS-luciferase, luminescence, 20 h. Potency, µM (series often up to 53.6 µM), without a hit: top-dose activity, negative = inhibition, most hits filed as inhibitors. actives 3.5% (n = 310,000). AID 2546;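 also: Gal4-VP16 expression switched on by copper sulfate through the metallothionein promoter; nearly all actives have a fitted effect of over 50% in size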
ELG1 DNA repair – ELG1-dependent DNA repair inhibition. HEK293T ELG1-luciferase reporter, luminescence, 16 h; DNA damage induced by 5-fluorouridine. Potency, µM (doses to about 46.1 µM), inactives show at the top dose activity change, negative = inhibition, hits mostly inhibitors. actives 2.3% (n = 330,000); also: nearly all actives have a fitted effect of over 55% in size
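5-Fluorouridine DNA damage + compound/DMSO, 2,000 cells/well, 16 h, 37 °C/5% CO2. ONE-Glo, 30 min RT, luminescence. Readout = decrease in reporter signal.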
* marks the source's active call; other numbers are inactive results; ? = inconclusive; . = not tested or not shown; [ ] = remark or other dose. Sampled rows, rich in hits. Any-hit rate of the full collection: about 15%. Calls follow the shape of the dose curve; as a rule, active = well fitted curve in the direction sought with a large enough effect; inconclusive = small, poorly fitted or top-dose-only effect, or another doubt; inactive = no such curve, though single readings can be large; an effect the other way counts as inactive or inconclusive. % is scaled to controls: 0 for no effect and ±100 for the full control effect; potency is read from the fitted curve at half-maximal effect.

SMILES | DT40 TDP1 CPT | ALOX12 inh | RORgamma inh | DT40 TDP1 no CPT | Gal4-VP16 FLuc | ELG1 DNA repair
COc1ccccc1-c1cc(C(=O)Nc2cccnc2Cl)no1 | 7.8% | -5.7% | 1.4% | -15.5% | -1.8% | 1.6%
COc1ccccc1NC(=S)N(Cc1ccco1)Cc1cc2cc(C)cc(C)c2[nH]c1=O | 10.3µM* | ? | -7.9% | 10.3µM* | 2.7% | 11.6µM*
O=C(CN(CCc1ccccc1)S(=O)(=O)c1ccc(Br)cc1)NCc1ccc(Cl)cc1 | -18.2% | 4.47µM* | . | -10.6% | . | .
CCOC(=O)N1CCN(C(=O)COc2cccc3c2CCN(Cc2ccc(F)cc2)C3=O)CC1 | ? | 0.0% | ? | ? | -19.5% | 20.6µM*
Cc1ccc(C(=O)NCC(=O)NCC(=O)OCc2ccc(Oc3ccc([N+](=O)[O-])cc3)cc2)cc1 | ? | -4.7% | . | 20.6µM* | . | .
COc1ccc(NC(=O)C2CCC2)c2cccnc12 | . | -8.7% | . | . | . | .
CC(C)c1ccc(NC(=S)N2CCN(S(=O)(=O)c3ccccc3)CC2)cc1 | -9.0% | ? | 11.2µM* | -5.7% | ? | -0.1%
CCN([C@H](CO)CC(C)C)S(=O)(=O)c1ccccc1 | ? | 31.2% | . | ? | . | 21.7%
Cc1ccn2c(NC(=O)C(C)(C)Oc3ccc(Cl)cc3)c(-c3cccs3)nc2c1 | ? | -17.2% | 9.3%[10 µM] | 18.4µM* | 5.4% | ?
Cc1cc(C)n(CCc2nc3cc(NC(=O)COc4ccc(Cl)cc4)ccc3n2C)n1 | . | -2.4% | . | . | . | .
CCOc1ccc(Cl)cc1-c1cc(C(=O)Nc2ccc(OC)nc2)[nH]n1 | ? | -6.2% | . | ? | . | .
O=C(O)Cn1ccc2cc(OCc3cccc(-c4ccc(F)c(Cl)c4)c3)cnc21 | . | 50.1µM* | . | . | . | .
COc1ccc(C(=O)NC2CC2)cc1C | . | 5.4% | . | . | . | .
COc1ccc(-c2cc(C(=O)Nc3c(C)nn(Cc4ccccc4Cl)c3C)no2)cc1 | -25.0% | 0.0% | -22.6% | -21.6% | -2.9% | 3.3%
COc1ccccc1C1=NNC(=NCc2ccccc2)SC1 | 12.6% | -12.7% | 11.2µM* | -14.6% | -5.0% | 29.6%
O=S(=O)(Cc1ccccc1)N=Nc1c(O)[nH]c2ccc(Br)cc12 | 13µM* | . | -5.5% | 18.4µM* | -6.8% | -5.2%
Cc1ccc(CCC(=O)N2CCC(CO)(CN3CCCC3)CC2)cc1 | . | 1.6% | . | . | . | .
O=S(=O)(c1ccc(-c2cnc(C3CC3)o2)cc1)N1CCN(c2ccc(F)cc2)CC1 | 0.92µM* | -12.6% | . | 0.411µM* | . | .
Cc1cc(C)c2nc(NC(=O)c3ccc(S(=O)(=O)N4CCCC4)cc3)sc2c1 | -20.0% | ? | . | -23.5% | . | .
CC(=O)NNC(=S)Nc1ccc(F)cc1F | . | 33.2% | . | . | . | .
COc1ccc2nc(NC(=O)c3cc(C)oc3C)sc2c1 | ? | 0.0% | ? | ? | ? | ?
O=C(CSc1nnc(-c2ccc(O)cc2)n1Cc1ccco1)c1cccs1 | ? | -22.4% | 0.0% | ? | -0.3% | 0.9%
COc1cccc(-c2cnc(C(O)c3ccc(Cl)cc3)[nH]2)c1 (configuration not stated) | 25.9µM* | -6.7% | . | ? | . | .
COc1ccccc1-c1nccc(NCc2cccs2)n1 | 20.6µM* | 12.6µM* | -2.2% | ? | -12.6% | .
COc1cccc(-c2nn(C)c3sc(C(=O)NCCc4ccc(Cl)cc4)cc23)c1 | ? | 3.7% | . | ? | . | .
CC(C)Cn1c(N)c(C(=O)COC(=O)c2ccc3c(c2)OCCO3)c(=O)n(C)c1=O | 18.4µM* | 0.0% | 30.1% | 20.6µM* | 1.9% | 7.08µM*
O=C1NC[C@H](Cc2ccc(O)cc2)N(C[C@@H]2CCCN2C[C@H](Cc2ccccc2)N2C[C@H](Cc3ccccc3)N(CCc3ccccc3)C(=O)C2=O)C1=O | -8.0% | -8.5% | . | -16.8% | . | .
Cc1cc(F)ccc1-c1cccc(COc2cnc3c(ccn3CC(=O)O)c2)c1 | . | -18.5%[176 µM] | . | . | . | .

Screening data: PubChem, National Center for Advancing Translational Sciences (NCATS)
